Values joined by “and” are separate entries in the source; they are usually repeats but may differ in a detail not shown here. Equal entries are not always repeated. Screen size: about 5,500 compounds; about 2,000 (36%) were called active. Another 18% or so got no clear call; they are omitted. Cut-off read from the data, not from the text of the source: active = normalized growth mostly below about 0.91 (no sharp cut-off); inconclusive = no clear call, values can overlap the other calls; inactive = mostly above about 0.92. This is one part of the list.
Assay: chemical genetic growth profiling, strain panel (AID 1159580);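 note: tested at 20 µM; growth read once vehicle control cultures reached saturation at 30 °C; 1 = growth at the plate median or of vehicle wells; lower values mean less growth of the strain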
Details: S. cerevisiae deletion strains, growth OD

Measured: normalized growth

CC(CCC(=O)O)[C@H]1CCC2C3CC[C@@H]4CCCC[C@]4(C)C3CC[C@@]21C (stereo partly drawn)
inactive: locus YAL013W, strain DEP1, hits give low values 0.995 | locus YAL021C, strain ccr4, hits give low values 1.01 | locus YAL026C, strain drs2, hits give low values 1.01 | locus YAL030W, strain snc1, hits give low values 1.01 | locus YBL061C, strain skt5, hits give low values 1.02 | locus YBR009C, strain hhf1, hits give low values 1.01 | locus YBR021W, strain FUR4, hits give low values 0.987 | locus YBR023C, strain chs3, hits give low values 1.03 | locus YBR171W, strain sec66, hits give low values 1.02 | locus YBR229C, strain ROT2, hits give low values 0.991 | locus YBR231C, strain swc5, hits give low values 1.03 | locus YBR279W, strain paf1, hits give low values 1.01 | locus YCL011C, strain gbp2, hits give low values 1.02 | locus YCL016C, strain dcc1, hits give low values 1.04 | locus YCL029C, strain bik1, hits give low values 0.98 | locus YCL061C, strain MRC1, hits give low values 1.02 | locus YCL069W, strain vba3, hits give low values 1.01 | locus YCR088W, strain abp1, hits give low values 1.01 | locus YDL005C, strain med2, hits give low values 0.999 | locus YDL035C, strain GPR1, hits give low values 0.982 | locus YDL040C, strain nat1, hits give low values 1.01 | locus YDL074C, strain BRE1, hits give low values 0.973 | locus YDL101C, strain DUN1, hits give low values 1.01 | locus YDL185W, strain tfp1, hits give low values 0.977 | locus YDL192W, strain arf1, hits give low values 0.98 | locus YDR001C, strain nth1, hits give low values 1.01 | locus YDR069C, strain doa4, hits give low values 0.994 | locus YDR101C, strain arx1, hits give low values 0.983 | locus YDR137W, strain rgp1, hits give low values 1.05 | locus YDR150W, strain NUM1, hits give low values 0.995 | locus YDR159W, strain sac3, hits give low values 0.998 | locus YDR162C, strain NBP2, hits give low values 1.04 | locus YDR195W, strain ref2 0.981 | locus YDR297W, strain sur2, hits give low values 1.01 | locus YDR318W, strain mcm21, hits give low values 0.988 | locus YDR334W, strain swr1, hits give low values 1 | locus YDR335W, strain msn5, hits give low values 1 | locus YDR388W, hits give low values 0.987 | locus YDR392W, strain spt3, hits give low values 0.943 | locus YDR502C, strain sam2, hits give low values 0.979 | locus YEL003W, strain gim4, hits give low values 1.01 | locus YEL037C, strain rad23, hits give low values 0.993 | locus YEL061C, strain CIN8 (second series), hits give low values 1.01 | locus YEL061C, strain CIN8, hits give low values 0.995 | locus YER015W, strain faa2, hits give low values 1 | locus YER016W, strain bim1, hits give low values 1.01 | locus YER110C, hits give low values 0.986 | locus YER111C, strain swi4, hits give low values 1.02 | locus YER155C, strain BEM2 (second series), hits give low values 1.03 | locus YER155C, strain BEM2, hits give low values 0.989 | locus YER167W, strain BCK2, hits give low values 0.98 | locus YFR010W, strain ubp6, hits give low values 0.997 | locus YGL078C, strain dbp3, hits give low values 0.989 | locus YGL086W, strain mad1, hits give low values 0.985 | locus YGL167C, strain pmr1, hits give low values 1.01 | locus YGL173C, strain kem1, hits give low values 1.01 | locus YGL227W, strain vid30, hits give low values 1.02 | locus YGL240W, strain doc1, hits give low values 1.03 | locus YGL248W, strain PDE1, hits give low values 1 | locus YGL253W, strain hxk2, hits give low values 1 | locus YGR078C, strain PAC10, hits give low values 1.02 | locus YGR135W, strain pre9, hits give low values 1.02 | locus YGR252W, strain gcn5, hits give low values 1.08 | locus YHR013C, strain ard1, hits give low values 1.02 | locus YHR027C, strain rpn1, hits give low values 0.995 | locus YHR030C, strain SLT2, hits give low values 0.997 and 0.97 | locus YHR079C, strain IRE1 (second series), hits give low values 0.981 | locus YHR079C, strain IRE1, hits give low values 0.973 | locus YHR094C, strain hxt1, hits give low values 0.985 | locus YHR129C, strain ARP1, hits give low values 0.995 | locus YHR142W, strain chs7, hits give low values 1 | locus YHR200W, strain rpn10, hits give low values 0.995 | locus YIL066C, strain RNR3, hits give low values 0.992 | locus YIL073C, strain SPO22, hits give low values 1.02 | locus YIL125W, strain kgd1, hits give low values 0.988 | locus YIR030C, strain dcg1, hits give low values 0.985 | locus YJL092W, strain hpr5, hits give low values 1.01 | locus YJL095W, strain BCK1 (second series), hits give low values 1 | locus YJL095W, strain BCK1, hits give low values 1.02 and 0.968 | locus YJL115W, strain asf1, hits give low values 1.01 | locus YJL129C, strain trk1, hits give low values 1.03 | locus YJL134W, strain LCB3, hits give low values 0.996 | locus YJL154C, strain vps35, hits give low values 1.01 | locus YJL164C, strain tpk1, hits give low values 1.02 | locus YJL166W, strain qcr8, hits give low values 1.01 | locus YJL168C, strain set2, hits give low values 0.983 | locus YJL187C, strain SWE1 (second series), hits give low values 1.01 | locus YJL187C, strain SWE1, hits give low values 1.01

From PubChem BioAssay AID1159580 (chemical genetic matrix, 2015)
